The campaign covered roughly 66,000 compounds. About 960 (1.5%) showed an effect of 50% or more. Many of the other results were omitted from the sample, so strong results are more common in it than they were.
Tested on: Trypanosoma brucei
Assay: Trypanosoma brucei 72 hour study
Assay type: functional, organism-based
Set-up: scale not given: in the data most compounds retested in dose-response had high values

With `Cc1c[nH]nc1C1CCCN1Cc1nccn1C.O=CO` (stereo not drawn) the “Percent Effect” value (30.3 µM, […]) was -18.81%.

For `CN1CCC(CN2CCC3(CCCN(Cc4ccoc4)C3)C2=O)CC1.O=C(O)C(F)(F)F.O=C(O)C(F)(F)F` (stereo not drawn), the “Percent Effect” value (30.3 µM, […]) was -15.67%.

In the case of `Cn1cc(-c2ncc3c(c2C(=O)O)CCN(Cc2ccco2)C3)cn1.O=C(O)C(F)(F)F`, the “Percent Effect” value (30.3 µM, […]) is reported as -50.82%.

`CN(C)C1CCC2(CCN(Cc3cccnc3)CC2)c2ccccc21.O=C(O)C(F)(F)F.O=C(O)C(F)(F)F.O=C(O)C(F)(F)F` (stereo not drawn) was tested, and the “Percent Effect” value (30.3 µM, […]) was -21.62%.

For `Clc1cccc(C2CCN(c3ncnc4c3CCNC4)C2)c1` (stereo not drawn), the “Percent Effect” value (30.3 µM, […]) was 68.15%.

For `c1cc(C2CCN(c3ncnc4c3CCNCC4)CC2)ccn1`, the “Percent Effect” value (30.3 µM, […]) was 2.643%.

`c1ccn2c(C3CCCN(c4ncnc5c4CCNC5)C3)nnc2c1` (stereo not drawn) was tested, and the “Percent Effect” value (30 µM, 30.03 µM) was -44.47%.

With `c1ccc(C2CCN(c3ncnc4c3CCNC4)CC2)cc1` the “Percent Effect” value (30.3 µM, […]) was 50.1%.

For `c1ccc2c(c1)CN(c1ncnc3c1CCNC3)CCO2`, the “Percent Effect” value (30.3 µM, […]) was 5.814%.

`c1ccc(C2CCCN(c3ncnc4c3CCNC4)CC2)cc1` (stereo not drawn) was tested, and the “Percent Effect” value (30.3 µM, […]) was 41.62%.

`CCCC(=O)NC1CCN(c2ccccc2S(=O)(=O)CC)CC1` was tested, and the “Percent Effect” value (30.3 µM, […]) was -21.44%.

For `CCNc1ncc2c(n1)CN(c1ccc(CC)cc1)C2=O`, the “Percent Effect” value (30.3 µM, […]) was -19.29%.

With `COc1cccc(Cc2nc3c([nH]2)CC(C)(C)CNC3=O)c1OC` the “Percent Effect” value (30 µM, 30.03 µM) was 5.431%.

With `O=C1NCCN1C1CCN(Cc2nc(-c3ccccc3)no2)CC1` the “Percent Effect” value (30.3 µM, […]) was 2.472% and the “Percent Effect” value (10 mM, 10 mM as filed; unlikely as a test dose) was -47.27%.

`O=C(c1ccco1)N1C[C@H]2CN(Cc3cccc(F)c3)C(=O)[C@H]2C1` was tested, and the “Percent Effect” value (30 µM, 30.03 µM) was -14.72%.

With `O=C(NC1CC1)N1C[C@H]2CN(Cc3cccc(F)c3)C(=O)[C@H]2C1` the “Percent Effect” value (30 µM, 30.03 µM) was 59.25%.

In the case of `O=C(CO)N1C[C@H]2CN(Cc3cccc(F)c3)C(=O)[C@H]2C1`, the “Percent Effect” value (30 µM, 30.03 µM) is reported as -7.119%.

In the case of `O=C(O)C(F)(F)F.O=C(O)C(F)(F)F.c1csc(CN2CCOCC3(CCN(C4CCOCC4)C3)C2)c1` (stereo not drawn), the “Percent Effect” value (30 µM, 30.03 µM) is reported as 45.09%.

For `O=c1[nH]c2c(c(=O)n1C1CCCCC1)CCC2NCc1ccccc1` (stereo not drawn), the “Percent Effect” value (30 µM, 30.03 µM) was -25.27%.

`CCn1nc(C)c2ncnc(NCCCn3ccnc3)c21` was tested, and the “Percent Effect” value (30.3 µM, […]) was -35.88%.

For `COc1ccccc1Oc1ncccc1CNC(=O)C1COC(=O)N1` (stereo not drawn), the “Percent Effect” value (30 µM, 30.03 µM) was -37.43%.

`Cc1ccc(Oc2ncccc2CNC(=O)C2COC(=O)N2)c(F)c1F` (stereo not drawn) was tested, and the “Percent Effect” value (30 µM, 30.03 µM) was 17.54%.

For `Cc1cccc(C)c1Oc1ncccc1CNC(=O)C1COC(=O)N1` (stereo not drawn), the “Percent Effect” value (30 µM, 30.03 µM) was 52.62%.

`O=C(O)C(F)(F)F.O=C(O)C(F)(F)F.O=C(O)C(F)(F)F.O=C(O)C(F)(F)F.c1ccc(CN2CCc3c(COCc4ccncc4)cncc3C2)nc1` was tested, and the “Percent Effect” value (30.3 µM, […]) was -62.04%.

With `CCN(CC)Cc1cc(=O)n2c(n1)CN(S(=O)(=O)C1CC1)CCC2.O=C(O)C(F)(F)F` the “Percent Effect” value (30.3 µM, […]) was -2.806%.

In the case of `COc1c(CNC2CCc3c(F)cccc32)c(C)nn1C.Cl` (stereo not drawn), the “Percent Effect” value (10 µM) is reported as -43.32%.

With `CC(C)[C@@H]1CN(Cc2ccccn2)C[C@H]1NS(=O)(=O)N(C)C` the “Percent Effect” value (30 µM, 30.03 µM) was -48.57%.

In the case of `CC(C)[C@@H]1CN(CCOc2ccc(Cl)cc2)C[C@H]1NS(C)(=O)=O`, the “Percent Effect” value (30.3 µM, […]) is reported as 10.13%.

`CC(C)[C@@H]1CN(CCOc2ccccc2)C[C@H]1NS(=O)(=O)N(C)C` was tested, and the “Percent Effect” value (30.3 µM, […]) was 99.19%.

`Cc1ccc2c(c1)C(=O)NCC1(CCN(C(=O)c3ccccn3)CC1)O2` was tested, and the “Percent Effect” value (30.3 µM, […]) was 1.622%.

For `CCN1C(=O)CC(c2ccccc2)C12CCN(CC1CCOCC1)CC2.O=C(O)C(F)(F)F` (stereo not drawn), the “Percent Effect” value (30.3 µM, […]) was 16.26%.

With `CNc1ncc2c(n1)CN(CCc1ccccc1)C2=O` the “Percent Effect” value (30 µM, 30.03 µM) was 0.2551%.

In the case of `COc1ccccc1OC1CCN(Cc2ccc(N(C)C)nc2)CC1`, the “Percent Effect” value (30 µM, 30.03 µM) is reported as 16.29%.

With `COc1ccccc1OC1CCN(Cc2cnc(N(C)C)nc2)CC1` the “Percent Effect” value (30 µM, 30.03 µM) was 59.89%.

With `COCc1ncc(CN2CCC(Oc3ccccc3OC)CC2)cn1` the “Percent Effect” value (30 µM, 30.03 µM) was -7.671%.

`C[C@@H]1C(=O)NC[C@H]2CN(Cc3ccc4c(c3)OCO4)C[C@H]21.O=C(O)C(F)(F)F` was tested, and the “Percent Effect” value (30.3 µM, […]) was -39.22%.

In the case of `Cn1cccc1CN1CCC2(CC1)CN(c1ccccc1)C(=O)CO2.O=C(O)C(F)(F)F`, the “Percent Effect” value (30 µM, 30.03 µM) is reported as -21.68%.

In the case of `CCn1ccc(C(=O)N2CCOC(c3nc(-c4cccs4)no3)C2)n1` (stereo not drawn), the “Percent Effect” value (30.3 µM, […]) is reported as 21.37%.

In the case of `CCCn1cc(C(=O)N2CCOC(c3nc(-c4cccs4)no3)C2)cn1` (stereo not drawn), the “Percent Effect” value (30.3 µM, […]) is reported as 19.04%.

For `CCCn1ccc(C(=O)N2CCOC(c3nc(-c4cccs4)no3)C2)n1` (stereo not drawn), the “Percent Effect” value (30 µM, 30.03 µM) was 67.6%.

For `Cc1csc(CN2CCC3(CC2)COC(COCC2CC2)C3)n1.O=C(O)C(F)(F)F` (stereo not drawn), the “Percent Effect” value (30.3 µM, […]) was -1.163%.

For `COc1nn(C)c2c1CCCN(C(=O)c1ccc3c(c1)OCO3)C2.O=C(O)C(F)(F)F`, the “Percent Effect” value (30 µM, 30.03 µM) was -20.99%.

For `CC(=O)N1CCN(c2cc(CCN)nc(C3CC3)n2)CC1.Cl`, the “Percent Effect” value (30.3 µM, […]) was 1.602%.

With `COCCN1C[C@@H]2CN(Cc3ccc(F)cc3)C[C@@H]2C1=O.O=C(O)C(F)(F)F` the “Percent Effect” value (30.3 µM, […]) was -7.407%.

For `O=C(O)C(F)(F)F.O=C1[C@H]2CN(Cc3ccc(F)cc3)C[C@H]2CN1c1ccsc1`, the “Percent Effect” value (30 µM, 30.03 µM) was 14.65%.

In the case of `O=C(O)C(F)(F)F.O=C1[C@H]2CN(Cc3cccs3)C[C@H]2CN1c1ccsc1`, the “Percent Effect” value (30 µM, 30.03 µM) is reported as 27.72%.

In the case of `O=C(O)C(F)(F)F.O=C1[C@H]2CN(Cc3ccco3)C[C@H]2CN1c1ccsc1`, the “Percent Effect” value (30 µM, 30.03 µM) is reported as 73.83%.

`CCOCCCn1c(NC(=O)c2ccnc(C)n2)nc2ccccc21` was tested, and the “Percent Effect” value (10 µM) was -13.79%.

With `CCOCCCn1c(NC(=O)c2cnn(C)c2)nc2ccccc21` the “Percent Effect” value (30 µM, 30.03 µM) was 64.95%.

`CCOCCCn1c(NC(=O)c2scnc2C)nc2ccccc21` was tested, and the “Percent Effect” value (30 µM, 30.03 µM) was 105.1%.

In the case of `CCOCCCn1c(NC(=O)c2cnc(C)cn2)nc2ccccc21`, the “Percent Effect” value (10 µM) is reported as -41.49%.

With `CCOCCCn1c(NC(=O)c2cc(C)on2)nc2ccccc21` the “Percent Effect” value (10 µM) was -33.65%.

For `CCN(CC)CCn1c(NC(=O)c2scnc2C)nc2ccccc21`, the “Percent Effect” value (10 µM) was 84.6%.

With `CCOCCCn1c(NC(=O)c2ccc(C)nc2)nc2ccccc21` the “Percent Effect” value (30 µM, 30.03 µM) was 8.402%.

For `CCCn1c(NC(=O)CNC(=O)OCC)nc2ccccc21`, the “Percent Effect” value (30 µM, 30.03 µM) was -18.3%.

For `CCOCCCn1c(NC(=O)c2cnc(C)s2)nc2ccccc21`, the “Percent Effect” value (10 µM) was -28.52%.

With `Cc1noc(C)c1CN1CCOCC12CCN(c1ncccn1)CC2.O=C(O)C(F)(F)F` the “Percent Effect” value (30.3 µM, […]) was -79.15%.

— ChEMBL document CHEMBL3988442, “University of Dundee, Small-Polar-MMV Screening Library” (2021)
